Active and inactive are the calls of the source. Unless noted, no rule for the calls is given here.

Experiment [1] relates to Wnt5a (protein binding on small-molecule microarray). The experiment can be described thus: small molecules binding Wnt5a protein – biophysical, small-molecule microarray, 635/667 nm fluorescence, primary screen (AID 1142).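 Also: fluorescence read at 667 nm with signal to noise per printed feature.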 As to conditions: 635 nm fluorescence, higher = more signal.
Experiment [2] in a line: ATP-based viability of Huh7 replicon cells – cell-based, CellTiter-Glo luminescence, basal, 48 h, cytotoxicity control for HCV replication inhibitor project, primary screen (AID 1143).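 Also: Huh7 hepatoma cells carrying a hepatitis C replication reporter with no stimulus; test concentration not given here.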 Conditions: higher = more signal, called active from +8 up or from −8 down. A general note: In antiviral work, replicon cells carry a viral genome segment that copies itself.
Experiment [3] in a line: Pseudomonas biofilm growth suppression – PAO1 strain, BacTiter-Glo luminescence, LB-PBS, primary screen (AID 1144). Conditions: P. aeruginosa PAO1 biofilm, 12 h, higher = more signal.
Experiment [4] in a line: basal CRE-LacZ reporter activity in PC12 – cell-based, unstimulated, primary screen (AID 1145). Conditions: no forskolin, luminescence, 4.5 h, higher = more signal, called active from +8 up or from −8 down.
Experiment [5] in a line: forskolin-driven CRE-LacZ activity in PC12 – cell-based, CRE-LacZ reporter, forskolin-stimulated, primary screen (AID 1146).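 Also: PC12 cells with 6xCRE LacZ reporter stimulated by forskolin 10 µM; beta-galactosidase reporter signal reflecting CREB driven transcription.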 Conditions: luminescence, 4.5 h, higher = more signal, called active from +8 up or from −8 down.
For experiment [6], the target named is Streptavidin (Streptomyces avidinii) (UniProt P22629). Briefly: compounds binding control protein streptavidin – biophysical, small-molecule microarray, 635/667 nm fluorescence, artefact control for SMM compound annotation, primary screen (AID 1147).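 Also: signal reflects streptavidin binding to arrayed compounds as a control protein.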 As to conditions: higher = more signal.
A short description of experiment [7]: probe aInhba binding on compound microarray – biochemical, small-molecule microarray, 635/667 nm fluorescence, primary screen (AID 1148).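 Also: score merges 667nm spot fluorescence with signal-to-noise for antibody binding to printed compounds.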 Conditions: higher = more signal.
Experiment [8] addresses Torsin-1A (Homo sapiens) (UniProt O14656). The experiment can be described thus: TOR1A wild-type binding on microarray – cell lysate, small-molecule microarray, lysate, 635/667 nm, primary screen (AID 1149). Conditions: COS7 hTOR1A-WT lysate, 635 nm fluorescence, higher = more signal.
Experiment [9] shares this target. The experiment can be described thus: torsin A mutant lysate binding on microarrays – cell lysate, small-molecule microarray, COS7 lysate, 635/667 nm fluorescence, primary screen (AID 1150).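 Also: score pools 667 nm emission and signal to noise measuring lysate protein binding.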 Conditions: COS7 hTOR1A mutant lysate, 635 nm fluorescence, higher = more signal.
The test system of experiment [10] is Sonic hedgehog protein (Shh). The experiment can be described thus: Sonic hedgehog microarray binding compounds – biochemical, small-molecule microarray, 635/667 nm fluorescence, primary screen (AID 1151).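 Also: Shh protein binding to compounds spotted on small-molecule microarray slides; score combines spot fluorescence intensity with signal-to-noise across triplicate slides.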 As to conditions: 635 nm fluorescence, higher = more signal.
Experiment [11] is described as follows: optical density shifts of acrAB sulA E. coli – strain DRC41, OD650, 48 h, E. coli filamentation inducer project, primary screen (AID 1152).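 Also: E. coli MC1000 strain DRC41 lacking acrAB efflux pump and sulA.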 As to conditions: higher = more signal, called active from +8 up or from −8 down.
A short description of experiment [12]: probe aLefty1 binding on compound microarray – biochemical, small-molecule microarray, 635/667 nm fluorescence, primary screen (AID 1153).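 Also: score merges spot fluorescence with signal-to-noise ratio from the scanned slide images.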 As to conditions: higher = more signal.
Experiment [13] can be described thus: plasmodial surface anion channel blockers, osmotic lysis – cell-based, P. falciparum Indochina, OD700, 1 h, primary screen (AID 1154). As to conditions: P. falciparum Indochina infected RBC osmotic lysis, higher = more signal, called active from +8 up or from −8 down.
A short description of experiment [14]: plasmodial surface anion channel blockers, osmotic lysis – cell-based, P. falciparum Indochina, OD700, 2 h, primary screen (AID 1155).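 Also: lysis reports solute entry through the parasite surface anion channel PSAC.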 As to conditions: P. falciparum Indochina infected erythrocytes, higher = more signal, called active from +8 up or from −8 down.
The nature of experiment [15]: changes in parasitized red cell lysis, either direction – P. falciparum Indochina, OD700, 3 h, PSAC antagonist project, primary screen (AID 1156). Conditions: P. falciparum-infected erythrocytes, osmotic lysis, higher = more signal, called active from +8 up or from −8 down.
A short description of experiment [16]: plasmodial surface anion channel blockers, osmotic lysis – cell-based, P. falciparum Indochina, OD700, 18 h, primary screen (AID 1157). As to conditions: P. falciparum Indochina infected erythrocytes, osmotic lysis OD700, 18 h; higher = more signal, called active from +8 up or from −8 down.
The nature of experiment [17]: S6 kinase pathway phospho-S6 level changes – cell-based, A549, cytoblot, luminescence, serum-stimulated, primary screen (AID 1158).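 Also: serum-stimulated A549 lung adenocarcinoma cells; signal is phosphorylated S6 detected by cytoblot immunostaining with HRP secondary.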 Conditions: 5 h, higher = more signal.
Experiment [18] has as its target NADPH oxidase 2 (Homo sapiens) (UniProt P04839). The experiment can be described thus: compounds shifting NOX2 Amplex Red fluorescence – cell-based, HEK293-NOX2, PMA-stimulated, NOX inhibitor project, primary screen (AID 1159). Also: test concentration not given here. As to conditions: 45 min, higher = more signal, called active from +8 up or from −8 down.
Experiment [19] addresses NADPH oxidase 4 (Homo sapiens) (UniProt Q9NPH5). The experiment can be described thus: compounds shifting NOX4 Amplex Red fluorescence – cell-based, HEK293-NOX4, tetracycline-induced, NOX inhibitor project, primary screen (AID 1160). As to conditions: HEK293-NOX4, Amplex Red H2O2 fluorescence, 45 min; higher = more signal, called active from +8 up or from −8 down.
Experiment [20] deals with NADPH oxidase 5 (Homo sapiens) (UniProt Q96PH1). The experiment can be described thus: compounds shifting NOX5 Amplex Red fluorescence – cell-based, HEK293-NOX5, NOX inhibitor project, primary screen (AID 1161). As to conditions: HEK293-NOX5, ionomycin, 45 min, higher = more signal.
Sequence of NADPH oxidase 5 (Homo sapiens) (Q96PH1 whole entry, looked up): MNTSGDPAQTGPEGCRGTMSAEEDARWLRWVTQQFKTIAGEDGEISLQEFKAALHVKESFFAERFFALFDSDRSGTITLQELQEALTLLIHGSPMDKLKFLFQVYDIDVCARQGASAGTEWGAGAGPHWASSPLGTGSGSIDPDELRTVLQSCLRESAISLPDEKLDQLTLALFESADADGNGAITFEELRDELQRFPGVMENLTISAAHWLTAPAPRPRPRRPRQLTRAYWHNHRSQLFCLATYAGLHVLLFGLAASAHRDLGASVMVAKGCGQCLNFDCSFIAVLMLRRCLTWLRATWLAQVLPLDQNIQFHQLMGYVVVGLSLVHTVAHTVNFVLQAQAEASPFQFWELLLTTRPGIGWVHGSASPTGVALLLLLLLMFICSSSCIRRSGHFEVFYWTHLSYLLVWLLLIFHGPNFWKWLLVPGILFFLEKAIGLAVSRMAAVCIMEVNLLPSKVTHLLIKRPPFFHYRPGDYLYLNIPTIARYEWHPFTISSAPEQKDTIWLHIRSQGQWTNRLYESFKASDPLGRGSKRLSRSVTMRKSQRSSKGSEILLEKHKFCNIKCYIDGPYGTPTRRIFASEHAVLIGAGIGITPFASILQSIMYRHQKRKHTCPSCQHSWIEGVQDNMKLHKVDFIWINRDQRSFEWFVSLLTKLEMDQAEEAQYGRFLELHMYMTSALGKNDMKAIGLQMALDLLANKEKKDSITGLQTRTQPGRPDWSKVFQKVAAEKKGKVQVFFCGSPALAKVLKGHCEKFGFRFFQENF

Sequence of NADPH oxidase 4 (Homo sapiens) (Q9NPH5 whole entry, looked up): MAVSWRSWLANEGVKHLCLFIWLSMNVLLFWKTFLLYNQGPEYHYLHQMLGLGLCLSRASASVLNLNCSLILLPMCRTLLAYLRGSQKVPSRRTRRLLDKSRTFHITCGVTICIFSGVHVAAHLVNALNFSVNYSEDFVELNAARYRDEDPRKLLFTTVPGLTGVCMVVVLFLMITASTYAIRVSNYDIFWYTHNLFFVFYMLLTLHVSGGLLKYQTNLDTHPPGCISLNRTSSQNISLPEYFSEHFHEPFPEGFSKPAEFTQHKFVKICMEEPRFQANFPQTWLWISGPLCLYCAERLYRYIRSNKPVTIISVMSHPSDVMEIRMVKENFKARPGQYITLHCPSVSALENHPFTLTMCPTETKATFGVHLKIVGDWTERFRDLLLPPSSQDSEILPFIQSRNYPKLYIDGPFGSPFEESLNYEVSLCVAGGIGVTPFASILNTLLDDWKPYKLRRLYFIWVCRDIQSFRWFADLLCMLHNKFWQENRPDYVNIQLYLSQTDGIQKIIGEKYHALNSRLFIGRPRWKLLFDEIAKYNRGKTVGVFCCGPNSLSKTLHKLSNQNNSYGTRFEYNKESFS
Sequence of Streptavidin (Streptomyces avidinii) (P22629 whole entry, looked up): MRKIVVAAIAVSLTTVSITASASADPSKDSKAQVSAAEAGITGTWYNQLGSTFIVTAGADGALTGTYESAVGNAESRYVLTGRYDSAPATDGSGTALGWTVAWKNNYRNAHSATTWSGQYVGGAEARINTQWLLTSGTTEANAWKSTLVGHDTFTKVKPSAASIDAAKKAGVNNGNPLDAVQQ
Sequence of Torsin-1A (Homo sapiens) (O14656 whole entry, looked up): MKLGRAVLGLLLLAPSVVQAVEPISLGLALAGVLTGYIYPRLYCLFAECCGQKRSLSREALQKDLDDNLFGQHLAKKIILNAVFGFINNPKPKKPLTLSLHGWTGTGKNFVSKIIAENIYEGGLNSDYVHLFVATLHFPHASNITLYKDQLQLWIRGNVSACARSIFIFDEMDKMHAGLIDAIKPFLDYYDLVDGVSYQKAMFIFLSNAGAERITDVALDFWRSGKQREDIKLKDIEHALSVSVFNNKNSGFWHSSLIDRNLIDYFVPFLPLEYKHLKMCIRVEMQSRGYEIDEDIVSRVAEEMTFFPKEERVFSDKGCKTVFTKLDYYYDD
Sequence of NADPH oxidase 2 (Homo sapiens) (P04839 whole entry, looked up): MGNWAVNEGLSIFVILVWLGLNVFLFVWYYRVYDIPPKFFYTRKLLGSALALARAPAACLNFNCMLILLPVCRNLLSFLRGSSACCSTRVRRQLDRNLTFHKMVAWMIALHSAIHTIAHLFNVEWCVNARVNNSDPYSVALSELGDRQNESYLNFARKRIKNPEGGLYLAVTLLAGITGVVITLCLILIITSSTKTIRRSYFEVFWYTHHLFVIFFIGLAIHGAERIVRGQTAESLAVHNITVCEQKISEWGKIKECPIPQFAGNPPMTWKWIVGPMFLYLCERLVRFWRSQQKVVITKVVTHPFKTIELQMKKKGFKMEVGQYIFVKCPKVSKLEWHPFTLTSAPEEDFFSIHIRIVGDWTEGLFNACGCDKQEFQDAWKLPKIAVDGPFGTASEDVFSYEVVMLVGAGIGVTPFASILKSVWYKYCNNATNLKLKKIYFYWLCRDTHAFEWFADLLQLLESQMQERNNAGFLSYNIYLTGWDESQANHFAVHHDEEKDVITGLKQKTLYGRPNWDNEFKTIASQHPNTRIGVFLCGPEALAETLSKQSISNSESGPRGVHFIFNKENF

Turning to `C=C(/C(=C/C[C@@H](OC(=O)c1ccncc1)c1cccc(OCCO)c1)c1cc(C(=O)OC)ccc1OC)C(C)C`, the composite z-score is -0.0958 in [1]; 0.179 in experiment [6]; -0.0695 in experiment [7]; 0.227 in the experiment with Torsin-1A (Homo sapiens) [8]; 0.868 in the experiment with Torsin-1A (Homo sapiens) [9]; 1.64 in experiment [10]. In experiment [12], the composite z-score is 0.649. Moreover, the z-score in [2] is -1.82 (inactive); in experiment [3], -0.634 (inactive); in [4], 26.8 (active); in [5] it was -1.07 (inactive); in experiment [11], 0.987 (inactive); in [13] it was 15 (active). Besides, the z-score in [14] is 3.01 (inactive); in experiment [15] it was 2.43 (inactive); in [16], 1.04 (inactive); in [17], 0.421; in [18], 2.05 (inactive); in experiment [19], 1.09 (inactive). The z-score in experiment [20] is -0.951.

Turning to `CC(C)(C)OC(=O)CC[C@]1(C(=O)N2CCCCC2)N=C(c2ccc(OCCCO)cc2)O[C@H]1c1ccccc1CN=[N+]=[N-]`, the composite z-score in experiment [1] amounted to 1.13; in experiment [6] it was 0.835; in experiment [7], 0.927; with Torsin-1A (Homo sapiens) [8] it was 0.635; with Torsin-1A (Homo sapiens) [9] it was 1.17; in experiment [10] it was 0.251. Further, the composite z-score in experiment [12] is 1.66. In addition, the z-score is -3.42 (inactive) in experiment [2]; -0.596 (inactive) in [3]; 0.927 (inactive) in experiment [4]; -0.707 (inactive) in [5]; 2.54 (inactive) in experiment [11]; 21.9 (active) in experiment [13]. Besides, the z-score in experiment [14] is 4.95 (inactive); in experiment [15], 0.768 (inactive); in experiment [16] it was 0.158 (inactive); in experiment [17], 1.89; in [18], -0.683 (inactive); in experiment [19], 1.56 (inactive). Further, the z-score in [20] was 0.95.

For the molecule `COC(=O)[C@@]1(Cc2ccc(OC)cc2)[C@H]2c3cc(C(=O)N(C)C)n(CCF)c3C[C@H]2CN1C(=O)c1ccccc1`, the composite z-score in [1] was 0.17; in [6], 2.2; in experiment [7], 0.515; in the experiment with Torsin-1A (Homo sapiens) [8], 0.3; with Torsin-1A (Homo sapiens) [9], 0.541; in [10] it was -0.379. In experiment [12], this molecule came in with a composite z-score of 0.624. Also, the z-score in experiment [2] was -2.15 (inactive); in experiment [3] it was 0.475 (inactive); in experiment [4], 1.35 (inactive); in experiment [5] it was -0.715 (inactive); in experiment [11] it was -0.55 (inactive); in experiment [13], 1.81 (inactive). Also, the z-score in experiment [14] is 0.847 (inactive); in experiment [15] it was 0.865 (inactive); in experiment [16], 1.06 (inactive); in [17], -0.132; in experiment [18] it was 0.605 (inactive); in [19], 2.58 (inactive). Also, the z-score in experiment [20] came to 0.602.

For the molecule `Cc1ccc(S[C@]2(C(=O)O)CC(=O)N(Cc3ccccc3C(F)(F)F)[C@@H]2c2ccc(CO)cc2)cc1`, the composite z-score in [1] is -0.297; in experiment [6] it was -0.655; in [7], -0.113; in the experiment with Torsin-1A (Homo sapiens) [8] it was 0.0183; in the experiment with Torsin-1A (Homo sapiens) [9] it was 1.46; in experiment [10], -1.1. In experiment [12], this molecule registered a composite z-score of -0.109. Further, the z-score in experiment [2] is 0.455 (inactive); in experiment [3] it was 0.231 (inactive); in experiment [4] it was 0.0279 (inactive); in experiment [5] it was -0.369 (inactive); in [11] it was 0.281 (inactive); in [13], 4.63 (inactive). Also, the z-score in experiment [14] is 0.388 (inactive); in experiment [15], 0.0934 (inactive); in experiment [16], 0.231 (inactive); in [17], -0.854; in [18] it was 0.375 (inactive); in [19], 0.152 (inactive). In addition, the z-score in experiment [20] came out at 0.476.
